Screening data from PubChem BioAssay.
Pol beta inh – blocks human DNA polymerase beta activity. Pol beta primer extension/strand displacement, fluorescence kinetic. Potency, µM (series often up to 114 µM), without a hit: at the top dose activity change, negative = inhibition, most hits filed as inhibitors. 1.3% of 340,000 active; also: potency is read from the fitted curve at half-maximal effect; % is scaled to controls: 0 for no effect and ±100 for the full control effect
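Preincubation: enzyme (10 nM) with compound, 15 min, RT. Reaction: substrate added to 50 nM final. Reads: 0 and 10 min. Analysis: normalized, Hill fit.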
Pol eta inh – DNA polymerase eta (human) inhibition. Q9Y253. recombinant Pol eta, fluorescent DNA replication assay. Potency, µM (titrated, usually from 114 µM), inactives show at the highest dose activity change, negative = inhibition, usual class: inhibitors. 1.2% of 390,000 active. AID 588591; also: potency is read from the fitted curve at half-maximal effect; % is scaled to controls: 0 for no effect and ±100 for the full control effect
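Fluorescent replication assay: 50 nM final substrate added after a 15 min room-temperature compound preincubation with 10 nM enzyme. Signal taken at 0 min and again at 10 min.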
Pol kappa inh – DNA polymerase kappa (human) inhibition; purified Pol kappa, fluorescent DNA synthesis assay, 10 min; 0.53% of 400,000 active; Q9UBT6; Potency, µM (highest dose often 107 µM), for the others: at the top dose activity, negative = inhibition, usual class: inhibitors; AID 588579; also: potency is read from the fitted curve at half-maximal effect; % is scaled to controls: 0 for no effect and ±100 for the full control effect
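Fluorescent qHTS in 1536-well format: enzyme (10 nM) and compound sat 15 min at room temperature before 50 nM substrate (final) was added. Signal taken at 0 and 10 min; no-enzyme buffer wells were negative controls.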
WRN inhibitor – WRN helicase (human) inhibition. Q14191. WRN helicase unwinding, fluorescent forked duplex, kinetic. Potency, µM (top dose mostly 114 µM), for inactives: at the highest dose activity change, negative = inhibition, most hits filed as inhibitors. 0.46% of 360,000 active. AID 651768; also: potency is read from the fitted curve at half-maximal effect; % is scaled to controls: 0 for no effect and ±100 for the full control effect; nearly all actives have a fitted effect of over 55% in size
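WRN at 20 nM final was preincubated with compound for 15 min at room temperature; reaction started with 100 nM forked duplex oligonucleotide carrying fluorophore and quencher plus 2 mM ATP (final). Unwinding followed kinetically by red fluorescence (ex 525/em 598 nm).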
PI5P4Ka inh – inhibitors of human PI5P4K alpha; max response, %; PI5P4Kalpha enzyme, ADP-Glo luminescence, 60 min; hits give low values; P48426; 1.2% of 330,000 active; active = max response of -50% or lower; inconclusive = between -30% and -50%; inactive = -30% or higher; also: value at the top dose of about 77 µM; % is scaled to controls: 0 for no effect and ±100 for the full control effect
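Reactions run in 0.038 M HEPES pH 7.4, 0.28 mM EGTA, 0.1% CHAPS and 5% DMSO, with PI5P4Kalpha, substrate, compound and 5 microM ATP final, one hour at room temperature. Readout is ADP-Glo luminescence.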
Pol iota inh – inhibitors of human DNA polymerase iota; Pol iota fluorescent replication assay, 10 min; Potency, µM (top dose mostly 115 µM), for inactives: at the highest dose activity, negative = inhibition, usual class: inhibitors; AID 588590; 1% of 390,000 active; Q9UNA4; also: potency is read from the fitted curve at half-maximal effect
Target sequence (Q9UNA4 whole entry, looked up): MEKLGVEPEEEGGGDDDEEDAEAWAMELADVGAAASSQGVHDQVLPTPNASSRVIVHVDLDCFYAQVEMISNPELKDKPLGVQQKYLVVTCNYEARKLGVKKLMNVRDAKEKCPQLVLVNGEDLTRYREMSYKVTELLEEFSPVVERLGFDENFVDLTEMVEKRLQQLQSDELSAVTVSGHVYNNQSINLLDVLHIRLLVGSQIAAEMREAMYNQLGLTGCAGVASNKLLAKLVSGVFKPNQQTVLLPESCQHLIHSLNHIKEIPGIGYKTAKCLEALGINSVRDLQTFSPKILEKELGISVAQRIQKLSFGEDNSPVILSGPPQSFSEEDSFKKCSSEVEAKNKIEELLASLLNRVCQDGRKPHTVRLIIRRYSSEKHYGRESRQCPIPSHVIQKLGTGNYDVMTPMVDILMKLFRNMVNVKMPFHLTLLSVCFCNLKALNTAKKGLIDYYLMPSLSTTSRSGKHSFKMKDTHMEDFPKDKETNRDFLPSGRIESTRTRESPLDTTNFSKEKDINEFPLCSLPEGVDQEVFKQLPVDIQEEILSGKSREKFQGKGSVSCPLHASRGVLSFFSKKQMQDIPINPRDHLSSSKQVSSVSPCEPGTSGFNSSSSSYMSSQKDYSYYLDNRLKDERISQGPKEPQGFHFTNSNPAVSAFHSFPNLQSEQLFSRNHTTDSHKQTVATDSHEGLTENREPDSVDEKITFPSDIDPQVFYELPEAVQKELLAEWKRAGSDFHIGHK
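Fluorescent replication assay read twice, at 0 min and 10 min after adding 50 nM (final) substrate. Enzyme (10 nM) and compounds were first incubated 15 min at room temperature; enzyme-free buffer wells were negative controls.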
* marks the source's active call; other numbers are inactive results; ? = inconclusive; . = not tested or not shown; [ ] = another dose, or the depositor's remark. An excerpt weighted towards active compounds, which were near 2.8% of everything screened. Unless noted, calls follow the shape of the dose curve; as a rule, active = well fitted curve in the direction sought with a large enough effect; inconclusive = small, poorly fitted or top-dose-only effect, or another doubt; inactive = no such curve, though single readings can be large; an effect the other way counts as inactive or inconclusive.

SMILES | Pol beta inh | Pol eta inh | Pol kappa inh | WRN inhibitor | PI5P4Ka inh | Pol iota inh
Cc1ccc2c(c1)C(O)(CC(=O)c1ccc(C)s1)C(=O)N2 (stereo unspecified) | 0% | -14% | -9% | 4% | -4 | 90%
CCCn1c(=O)c2sccc2n2c(CCCC(=O)NCc3ccco3)nnc12 | ? | 35µM* | ? | ? | ? | 20µM*
COc1ccccc1C(=O)Nc1c(C(=O)N(C)c2ccccc2)sc2nc(C)cc(C)c12 | 35% | -12% | 3% | . | . | 16µM*
Cc1ccc(NC(=O)C2CCN(S(=O)(=O)c3ccc4c(c3)CCCC(=O)N4)CC2)c(Cl)c1 | 9% | -20% | -32% | . | . | ?
Cc1cccc(NC(=O)c2ccc(C)c(S(=O)(=O)N3CCCCC3)c2)n1 | . | 0% | -5% | 3% | 5 | 19%
CCC(C)NC(=O)C1(O)c2ccccc2NC(=O)N1c1ccc(C)c(C)c1 (stereo unspecified) | 35% | -17% | -2% | 3% | 0 | -10%
Cc1ccc(Nc2ccc(N)cc2S(=O)(=O)O)cc1 | ? | 40µM* | -1% | -30% | -7 | ?
CC(=O)C(C(C)=O)C1(O)C(=O)c2ccccc2C1=O | ? | 89µM* | -2% | 9% | 3 | 3.2µM*
Clc1cccc(Nc2ncnc3ccc(Br)cc23)c1 | 7% | -16% | -19% | -24% | . | 100µM*
COc1cc(/C=N/Nc2nc(=O)[nH]nc2C)cc([N+](=O)[O-])c1O | -14% | -13% | 0% | -11% | -52* | 12%
Oc1ccccc1Oc1ncc(Br)c(Cl)n1 | 22µM* | -3% | -40% | -6%[11.6 µM] | -14 | 50µM*
Cc1ccc(C)c(Cn2c(=O)n(Cc3ccccc3)c(=O)c3c(C)c(C)sc32)c1 | 2% | . | 4% | . | . | 31%
CCn1cc(S(=O)(=O)c2ccc(Cl)cc2)c(=O)c2cc(F)c(N3CCOCC3)cc21 | 0% | -10% | -7% | . | . | 25%
CCCCNc1c(-c2ccc(OC)c(SC3CCCCC3)c2)nc2ccc(C)cn12 | . | -27% | -17% | -30% | 17 | -15%
O=C1C=CC(=O)N1c1ccc2c(c1)C(NC(=O)C(F)(F)F)c1ccccc1-2 (stereo unspecified) | . | -2% | -14% | 56µM* | ? | 22%
Cc1ccc(-n2cnc3cc(C(=O)NCc4ccccc4Cl)ccc32)c(C)c1 | 5% | -12% | -10%[60.1 µM] | . | . | -26%
CCN(CC)C(=O)CC(c1ccc(OC)cc1)c1c(OC)cc(OC)c2c(-c3ccccc3)cc(=O)oc12 (stereo unspecified) | . | . | 79µM* | . | . | ?
Cc1ccc(NC(=S)NC(=O)c2sc3ccccc3c2Cl)c(C(=O)O)c1 | 20µM* | . | . | . | . | .
O=C(Nc1nccs1)c1cc(-c2ccccn2)nc2c(Cl)cccc12 | ? | ? | -34% | 4% | -22 | 25µM*
CCc1nc2ccc(C(=O)N3CCN(C(=O)c4ccco4)CC3)cn2c1N(C)C(=O)c1cccc(OC)c1 | . | . | . | -1% | -8 | .
CN(Cc1ccco1)C(=O)c1c[nH]c2ccc(S(=O)(=O)Nc3ccc4c(c3)OCCO4)cc2c1=O | ? | ? | -20% | -19% | -7 | -29%
CCN(CC)c1ccc(/C=C/c2ccncc2)cc1 | . | . | -30% | . | . | 79µM*
C=CCN1[C@@H](C(C)C)COCCS1(=O)=O | . | . | -1% | . | . | 26%
COCCCNC(=S)Nc1cccc2ncccc12 | 2% | 1% | -14% | -22% | -5 | 5.6µM*
Cc1noc(C)c1C(=O)N(CC(=O)Nc1ccc(Cl)c(C(F)(F)F)c1)Cc1ccco1 | . | -19% | -6% | -6% | -2 | -35%
SMILES | Pol beta inh | Pol eta inh | Pol kappa inh | WRN inhibitor | PI5P4Ka inh | Pol iota inh
O=C(Nc1ccc(O)cc1C(=O)O)c1ccc2c(c1)C(=O)N(Cc1ccco1)C2=O | ? | 40µM* | -28% | ? | . | ?
CCc1nnc(N/N=C/c2ccc(-c3ccc([N+](=O)[O-])cc3)o2)n1N | -26% | -21% | -4% | -9%[11.6 µM] | 1 | 32µM*
Cc1cccc2cc3c(nc12)SC(=NCC1CCCO1)N(Cc1ccco1)C3 (stereo unspecified) | -29% | 45µM* | ? | ? | -55* | ?
Cc1cnc(NC(=O)CSc2nnc(Cc3ccccc3)o2)s1 | -1% | -10% | -7% | -9%[57.1 µM] | . | 71µM*
O=C(Cc1ccc(-c2ccccc2)cc1)NCCS(=O)(=O)N1CCN(c2ccc(F)cc2)CC1 | ? | -14% | -12%[60.1 µM] | . | . | 4%
CCOc1ccccc1-n1c(C)cc(C=O)c1C | 15% | -23% | -4% | 1% | 0 | 195%
Cc1ccc(/C=C2/SC(=S)N(CCCC(=O)Nc3cc([N+](=O)[O-])ccc3O)C2=O)cc1 | 21% | -5% | -10% | -1% | -9 | 20%
O=C1C(Cl)=C(N2CCCCC2)C(=O)C(Cl)=C1c1cnc(N2CCCCC2)s1 | 5.6µM* | ? | -36% | ? | . | ?
Cc1cccc(NC2=Nc3ccccc3N3C2=Nc2c(c(C)nn2-c2ccccc2)C3c2ccc(O)c(O)c2)c1 (stereo unspecified) | 2% | -12% | -1% | 1% | -92* | 6%
Cc1cc(C)cc(OC(=O)c2cc(-c3ccc(Cl)cc3)on2)c1 | -3% | 4% | 14% | . | . | 33%
O=C(c1cc2ccccc2o1)N1CCN(c2ncccn2)CC1 | . | -25% | 4% | 10% | -6 | 10%
C=CCc1ccccc1OCCSc1nc(-c2cccs2)nc2cc(=O)[nH]n12 | 25µM* | 79µM* | ? | . | . | ?
O=C(CN1C(=O)NC2(CCCCC2)C1=O)Nc1nc2c(F)cc(F)cc2s1 | . | ? | -21% | -18% | -50* | 59%
Cc1cc(C)cc(NC(=O)CSc2nnc(-c3cc4occc4n3C)n2-c2ccccc2C)c1 | 3% | -24% | 1% | . | . | 24%
COc1cccc(N=C2NC(=O)/C(=C/c3cc([N+](=O)[O-])ccc3O)S2)c1 | 40% | 28µM* | -11% | -11%[11.6 µM] | -76* | ?
Cc1ccc(NC(=O)COC(=O)C2CCC2)cc1S(=O)(=O)N1CCCCC1 | . | -12% | -13% | 1% | -8 | 9%
Cc1c(NC(=O)c2ccco2)cccc1-c1nc2cccnc2s1 | -4% | 45µM* | -19% | -14%[57.1 µM] | ? | ?
